Results on 40 compounds are retold here after PubChem BioAssay (NCI).

Compounds without any hit were thinned out: in the full panel of roughly 83,000, 20% have a hit.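 Plates (96-well) were seeded with cells, treated with compound at one concentration, and incubated for 48 hours before percent growth was determined.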 Unmarked numbers belong to inactive results. Activity calls are given as the source filed them. The calls were made as follows: active = growth percent below 10; inactive = the rest.

This experiment relates to NCI/ADR-RES ovarian. Kind of experiment: NCI-60 one-dose screen, 48 h (100 = growth as untreated, 0 = no growth, -100 = all killed). The following applies: 10 µM unless noted.
As to `O=C(O)c1nn(-c2ccc(Cl)cc2)nc1N1CCCC1`, the growth is 99.5%.

Turning to `COCCNC(=O)Cc1cc(-c2ccc(Cl)cc2)n(-c2ccccc2)c1C`, the growth was 86.1%.

With `O=C(Nc1ccc(Oc2cccc(F)c2)c(Cl)c1)c1cnccn1`, the growth was 9.06% (active).

Turning to `CC(=O)[C@H]1CC[C@]2(C)[C@@H]1CC[C@@H]1[C@@]3(C)C/C(=C/c4cccnc4)C(=O)C(C)(C)[C@@H]3CC[C@]12C`, the growth was 67.2%.

Consider `C=C(C)Cn1c(SCC(=O)c2cccs2)nc2sc3c(c2c1=O)CCCC3`, for which the growth is 43.9%.

Take `Cc1ccc(C(=O)Nc2ccc(CN3CCN(C)CC3)c(C(F)(F)F)c2)cc1C#Cc1cnc(N)c2ccccc12`: the growth was -32.8% (active).

For the compound `COc1cc(C2CC(c3cccc(Nc4ccncc4)c3)=Nc3c(N)ncnc3N2)cc(OC)c1OC` (stereo not given), the growth is 96.7%.

With `CO[C@]12C=C/C(=C(/C(=O)OCc3cccnc3)C(=O)CCCCCCCC[C@]3(OC)C=C/C(=C(/C(=O)OCc4cccnc4)C(=O)CCCCCCCC1)O3)O2`, the growth is -23.9% (active).

As for `CCOC(=O)CSc1nc2sc3c(c2c(=O)n1-c1ccccc1)CCCCC3`, the growth was 108%.

Regarding `CN1CCN(Cc2ccc(NC(=O)c3cncc(C#Cc4cnc(N)c5ccc(C#N)cc45)c3)cc2C(F)(F)F)CC1`, the growth was -13.6% (active).

Take `CCOC(=O)C1=C(c2ccccc2)N=C2SC=C(c3cccc([N+](=O)[O-])c3)N2C1c1ccc(O)cc1` (stereo not given): the growth was 99.3%.

Consider `CCn1c2ccccc2c2cc(C(O)c3cccc4ncccc34)ccc21` (stereo not given), for which the growth was -53.2% (active).

With `Cc1c(Cl)cccc1NC(=O)c1sc2nc3c(cc2c1N)CCCC3`, the growth is 27.1%.

As to `O=C(/C=C/c1ccco1)Nc1ncc(Cc2ccc(F)cc2)s1`, the growth is 0.377% (active).

With `COc1nc2ccccc2cc1/C=[N+](\[O-])c1ccccc1`, the growth is 44.9%.

As to `COc1ccc(-c2ccc(-c3ccc(C(=N)N)o3)o2)cc1`, the growth is 14.4%.

In the case of `C=C(C[n+]1ccccc1)[C@@H]1CC[C@]2(C(=O)OC)CC[C@]3(C)[C@H](CC[C@@H]4[C@@]5(C)CCC(=O)C(C)(C)[C@@H]5CC[C@]43C)[C@@H]12`, the growth is 103%.

For the compound `COc1cccc(C(=O)Nc2cccc(NC(=O)c3ccccn3)c2)c1`, the growth was 96.1%.

Consider `N#CC1=C(N)Oc2c(ccc3cccnc23)C1c1ccccc1` (stereo not given), for which the growth is -11.2% (active).

`COc1ccc(C2=NN(C=O)C(c3ccc(Oc4nc5c(c(=O)n(C)c(=O)n5C)n4C)c(OC)c3)C2)cc1` (stereo not given): the growth was 63.4%.

For `CCCS(=O)(=O)Nc1cccc(Nc2ncnc3cc(NC(=O)CCl)ccc23)c1Cl`, the growth was 49.9%.

Turning to `Cn1cc(-c2csc(-c3cn(C)c4ccc(F)cc34)n2)c2cnccc21`, the growth was 24.7%.

For `C=C(C)[C@@H]1CC[C@]2(C(=O)NC(C)=O)CC[C@]3(C)[C@H](CC[C@@H]4[C@@]5(C)CCCNC(C)(C)[C@@H]5CC[C@]43C)[C@@H]12`, the growth is 29.4%.

With `COc1cccc(CNc2nnc(C)c(C)n2)c1O`, the growth is 104%.

On to `O=C(/C=C/c1ccc(Cl)cc1)c1ccc(-n2cc(CN3CCN(c4cc5c(cc4F)c(=O)c(C(=O)O)cn5C4CC4)CC3)nn2)cc1`, for which the growth was 94.8%.

In the case of `COc1cccc2cc(N(C)c3nc(C)nc4c3CCC4)ccc12`, the growth is 12.6%.

For `O=C(O)CCCN1C(=O)CSC1=S`, the growth was 103%.

`Cc1c2cnccc2c(C)c2c1c1cc(C(=O)O)ccc1n2C`: the growth is 3.03% (active).

For `C=C1C(=O)O[C@H]2[C@H]1CC/C(CNC(=O)/C=C/c1cc(OC)c(OC)c(OC)c1)=C\CC[C@@]1(C)O[C@@H]21`, the growth is 76.7%.

With `Cc1nc2ccccc2c(/C=C/c2ccc(Br)cc2)c1C(=O)/C=C/c1ccccc1`, the growth is -2.99% (active).

As to `CC(=O)O[C@H]1C[C@@]2(C)[C@@H](C[C@@H](O)[C@H]3[C@@]4(C)CC[C@H](N5CCCC5)[C@@H](C)[C@@H]4CC[C@@]32C)/C1=C(\CCC=C(C)C)C(=O)O`, the growth is 95.1%.

In the case of `O=C(O)c1cc2ccccc2s1`, the growth was 108%.

Turning to `CC(=O)OCCOc1cc(Cl)c(Cl)cc1Cl`, the growth is 105%.

As for `CCN1CCN(c2nc(NNC(=O)c3ccc(OC)cc3)nc(N3CCN(C(c4ccccc4)c4ccccc4)CC3)n2)CC1`, the growth is 73.4%.

As for `Cc1cc(=O)oc2cc(Oc3nc(-c4ccccc4)cn4c(-c5ccccc5)cnc34)ccc12`, the growth is 45.4%.

For `CN(Cc1ccccc1)c1nc(Cl)c(C2CC(c3ccc(Cl)cc3)=NN2c2cc(Cl)cc(Cl)c2)s1` (stereo not given), the growth was 102%.

With `COC(=O)c1c(C)nc(C)c2c1C(=O)C(Br)=C(NCCCCO)C2=O`, the growth was 80%.

Consider `COc1cc(/C=C/c2cc(/C=C/c3ccc(O)c(OC)c3)n(C(=O)Nc3ccc(C)cc3C)n2)ccc1O`, for which the growth is 7.64% (active).

As to `Cc1cc2nc(C(Cl)Cl)nc(-c3ccccc3)n2n1`, the growth is 48.6%.

As for `CN1C(=O)N(C)C2C1NN=c1s/c(=C\c3ccccc3F)c(=O)n12` (stereo not given), the growth is -13.1% (active).
